L3MBTL1 inh: blocks human L3MBTL1; AlphaScreen L3MBTL1–H3K9me1 peptide binding; hit rate 0.66% among 230,000; Potency, µM (doses to about 57.1 µM), inactives show top-dose activity, negative = inhibition, actives largely listed as inhibitors; also: % is scaled to controls: 0 for no effect and ±100 for the full control effect; nearly all actives have a fitted effect of over 60% in size
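AlphaScreen proximity signal between nickel-chelate acceptor and streptavidin donor beads (final 10 ug/mL) reports binding of 50 nM L3MBTL1 to 75 nM biotin-H3 K9me1 peptide; complex incubated with compounds 30 min at room temperature; cefsulodin titration as control.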
JMJD2A Tudor inh: inhibitors of human JMJD2A Tudor domain. O75164. AlphaScreen JMJD2A-Tudor / H3K4me3 peptide binding. Potency, µM (series often up to 114 µM), for inactives: at the top dose activity change, negative = inhibition, usual class: inhibitors. hit rate 4.4% among 390,000; also: % is scaled to controls: 0 for no effect and ±100 for the full control effect; nearly all actives have a fitted effect of over 50% in size
Target sequence (O75164 whole entry, looked up, the tested form may be a part): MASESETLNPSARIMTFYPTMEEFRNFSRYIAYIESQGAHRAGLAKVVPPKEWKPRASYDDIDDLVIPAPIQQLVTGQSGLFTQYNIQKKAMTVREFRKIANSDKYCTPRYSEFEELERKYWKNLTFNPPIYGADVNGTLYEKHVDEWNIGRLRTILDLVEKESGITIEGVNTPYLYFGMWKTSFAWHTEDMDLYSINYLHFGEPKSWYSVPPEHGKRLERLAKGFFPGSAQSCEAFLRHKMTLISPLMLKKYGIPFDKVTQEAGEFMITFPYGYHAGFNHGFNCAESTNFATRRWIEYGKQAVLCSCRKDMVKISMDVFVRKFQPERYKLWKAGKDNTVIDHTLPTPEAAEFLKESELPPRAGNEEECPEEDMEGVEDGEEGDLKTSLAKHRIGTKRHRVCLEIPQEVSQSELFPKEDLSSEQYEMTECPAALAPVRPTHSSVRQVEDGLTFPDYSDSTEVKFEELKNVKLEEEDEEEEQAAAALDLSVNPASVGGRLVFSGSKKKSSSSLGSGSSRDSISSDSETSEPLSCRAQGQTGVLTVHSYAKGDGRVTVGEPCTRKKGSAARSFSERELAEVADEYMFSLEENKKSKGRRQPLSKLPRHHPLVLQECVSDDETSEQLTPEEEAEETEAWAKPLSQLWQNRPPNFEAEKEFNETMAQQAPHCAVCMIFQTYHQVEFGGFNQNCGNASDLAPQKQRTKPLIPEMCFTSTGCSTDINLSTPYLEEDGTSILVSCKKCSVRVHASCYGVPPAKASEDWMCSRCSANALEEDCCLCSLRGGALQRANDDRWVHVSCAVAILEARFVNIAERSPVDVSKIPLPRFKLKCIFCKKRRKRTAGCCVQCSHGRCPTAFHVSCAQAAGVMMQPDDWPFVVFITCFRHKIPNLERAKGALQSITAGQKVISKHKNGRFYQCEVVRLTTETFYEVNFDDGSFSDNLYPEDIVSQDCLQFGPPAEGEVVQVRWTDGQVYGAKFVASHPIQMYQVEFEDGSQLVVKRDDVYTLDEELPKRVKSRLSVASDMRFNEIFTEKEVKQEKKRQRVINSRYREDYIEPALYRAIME
HP1b chromo inh: blocks HP1-beta chromodomain binding to methylated histone tails. P83916. AlphaScreen HP1-beta / biotin-H3K9me3 peptide binding. Potency, µM (titrated, usually from 114 µM), without a hit: at the highest dose activity change, negative = inhibition, most hits filed as inhibitors. hit rate 0.56% among 390,000. AID 540317; also: nearly all actives have a fitted effect of over 70% in size
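Compound inhibition of the preformed complex between 50 nM HP1-beta and 50 nM biotinylated H3K9me3 peptide was read by AlphaScreen. Buffer was PBS pH 7.4 with 0.01% Tween-20. Incubations ran 30 min at room temperature, with 10 ug/mL donor/acceptor beads.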
BAZ2B inh: inhibitors of human BAZ2B bromodomain | Q9UIF8 | AlphaScreen BAZ2B-H3K14Ac peptide displacement | Potency, µM (top dose mostly 114 µM), for the others: top-dose activity change, negative = inhibition, actives largely listed as inhibitors | hit rate 4.4% among 360,000; also: % is scaled to controls: 0 for no effect and ±100 for the full control effect; nearly all actives have a fitted effect of over 60% in size
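Compounds, titrated to a top concentration of 110 uM, were incubated 30 min at room temperature with preformed BAZ2B/acetyl-K14 H3 peptide complex (50 nM each). Proximity signal was measured by AlphaScreen after 20 min with beads.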
G9a inh: inhibitors of human histone lysine methyltransferase G9a. Q96KQ7. G9a H3K9 monomethylation, AlphaScreen, 2 h. Potency, µM (highest dose often 102 µM), for the others: at the top dose activity, negative = inhibition, most hits filed as inhibitors. hit rate 8.8% among 350,000. AID 504332; also: % is scaled to controls: 0 for no effect and ±100 for the full control effect; nearly all actives have a fitted effect of over 75% in size
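Enzyme 20 nM + cpd, 15 min RT; add b-H3K9 pep 500 nM / SAM 20 uM; 2 h RT; anti-H3K9me1 Ab 0.5 ug/mL + SA donor / anti-rabbit acceptor beads 20 ug/mL each, 10 min; AlphaScreen read.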
An asterisk follows results filed as active; u = inconclusive; x = no result shown; ! = a repeat was not active; [ ] = remark or other dose. Most compounds without a hit are left out; they make up all but 11% or so of the library. Calls follow the shape of the dose curve; as a rule, active = well fitted inhibition curve with a large enough effect; inconclusive = small, poorly fitted or top-dose-only effect; inactive = no such curve, though single readings can be large or run the other way. Potency is read from the fitted curve at half-maximal effect.

SMILES	L3MBTL1 inh	JMJD2A Tudor inh	HP1b chromo inh	BAZ2B inh	G9a inh
CC(Nc1cc(C)cc(C)c1)=[N+](C)CCNS(=O)(=O)c1ccc(Cl)cc1	x	u	18%	-12%	8.9µM*
CNCCc1nc(N)n[nH]1	x	-8%	15%	u	56µM*
Cc1ccccc1-c1nn2c(=O)cc(CN3CCN(C(=O)COc4ccccc4Cl)CC3)nc2s1	x	-24%	3%[57 µM]	-7%	5%[59 µM]
Cc1cccc(CN2CCN(C(=O)Cc3ccccc3)CC2)c1	-3%	6.3µM*	u	79µM*	28µM*
OCCNc1c2c(nc3ccccc13)CCCC2	-1%	17%	55%	0%	-10%
O=C(Cc1ccccc1)N1CCN(Cc2ccccc2Cl)CC1	x	18µM*	u	20µM*	45µM*
CCOC(=O)c1ccc(N2C(=O)CC(N3CCC(O)(c4ccc(Cl)cc4)CC3)C2=O)cc1 (stereo unspecified)	4%	7%	66%	1%	u
COc1ccc(Nc2c(-c3cc(Br)ccc3O)nc3ncccn23)cc1OC	x	20µM*	u	14µM*	10µM*
CCON=O	x	x	x	x	8%[12.7 µM]
C[C@]12CCC(=O)C=C1CCC1C2CC[C@@]2(C)C1CC[C@]2(C)O (stereo partly specified)	4%	-17%	8%[57 µM]	x	x
C=CCN1C(=O)NC(=O)/C(=C/c2c(CCN(C)C(=O)c3ccccc3)cc3c(c2OC)OCO3)C1=O	-4%	-20%	41%	-37%	u
CCOC(=O)c1ccc2c(c1)n(CCO)c(C)[n+]2CC	2%	50µM*	19%	10%	35µM*
C[C@]12CC[C@H]3[C@@H](CC[C@@]45O[C@@H]4C(=O)C(C#N)C[C@]35C)[C@@H]1CC[C@@H]2O (stereo partly specified)	x	x	x	x	-21%[12.7 µM]
COc1ccc(NC2Oc3cc4c(cc3C(c3cc(OC)c(OC)c(OC)c3)C2C)OCO4)cc1 (stereo unspecified)	x	56µM*	u	x	x
CN1CC[C@@]2(C)c3cc(O)ccc3N(C)C2O1 (stereo partly specified)	x	-21%	-16%	x	x
CCc1ccc(N2C(=O)NC(=O)/C(=C\c3cc(C)n(-c4cc(C(=O)O)cc(C(=O)O)c4)c3C)C2=O)cc1	x	50µM*	-14%[57 µM]	71µM*	35µM*
CCCCCn1c(=O)c(C(=O)Nc2cnccn2)c(O)c2ccccc21	6%	45µM*	9%	14%	x
COc1ccc(C2SCC(=O)Nc3c2c(=O)[nH]n3C2CCCCCC2)cc1 (stereo unspecified)	-8%	-15%	26%	14%	71µM*
O=C(Nc1ccc(Cl)cc1)O/N=C(\c1ccccc1)c1ccccn1	-6%	10µM*	23%	14µM*	u
C[C@]12CCC3C(CC[C@H]4C[C@H](O)CC[C@]34C)[C@@H]1CC[C@@H]2C(=O)CO (stereo partly specified)	x	x	x	x	31%[59 µM]
CC1CCCN(CC(=O)N2CCCc3ccccc32)C1 (stereo unspecified)	14%[11.4 µM]	1%	24%	13%	-1%[59 µM]
NC(=O)c1ccc(N=Cc2c(O)n(Cc3ccco3)c(=O)[nH]c2=O)cc1	x	u	119%	u	40µM*
Nc1c(C(=O)NCC2CCCO2)c2nc3ccccc3nc2n1Cc1ccco1 (stereo unspecified)	14%	32%	96%	9%	-3%[12.7 µM]
CC(=O)c1cn(Cc2ccc(F)cc2)c2ccccc12	1%	-2%	23%	-33%	14%
COc1ccc2cc1Oc1ccc(cc1)C[C@H]1c3cc(c(OC)cc3CCN1C)Oc1c(OC)c(OC)cc3c1[C@@H](C2)N(C)CC3	-1%	u	1%	u	24%[2.33 µM]
SMILES	L3MBTL1 inh	JMJD2A Tudor inh	HP1b chromo inh	BAZ2B inh	G9a inh
CN(C)c1ccc(/C=C2\C(=O)NC(=O)N(Cc3ccc(F)cc3)C2=O)cc1	x	-11%	20%	-10%	x
COc1ccc(N2C(=O)CC(=O)NC2=O)cc1	-10%	-5%	30%	-27%	-42%[59 µM]
CCCCCl	x	x	x	x	29%[59 µM]
CCC(C)C(=O)OC1C[C@@]2(C)C(c3ccoc3)OC(=O)CC23OC2(C)OC34C(OC(=O)C(C)C)[C@]3(O)C(OC(=O)C5(C)OC5C)[C@]5(C)CC3(O)[C@](C)(C5CC(=O)OC)C14O2 (stereo partly specified)	x	x	x	x	-45%[2.33 µM]
CCn1cc(C(=O)N2CCC3(CC2)OCCO3)c(=O)c2cc(S(=O)(=O)N3CCCC3)ccc21	x	-6%	9%	0%	3%[12.7 µM]
COc1ccccc1NC(=O)N(Cc1ccco1)C1CCN(C(C)=O)CC1	x	-13%	50%	4%	6%[59 µM]
COc1cccc(-n2c(O)c(C=NCCN3CCOCC3)c(=O)[nH]c2=O)c1	4%	-11%	63%	8%	45µM*
Cc1cc2oc(=O)cc(-c3ccccc3)c2c(C)c1-c1ccc(CO)cc1	-7%	-14%	33%	x	u
COC(=O)C1=C(C)N(Cc2ccco2)C(=O)/C1=C\c1ccc(N(C)C)cc1	-24%	16µM*	-73%	u	u
C[N+]1(C)CCC(OC(=O)C(c2ccccc2)c2ccccc2)CC1	x	u	17%	x	6.7µM*!
CN1C(=O)C(=Cc2coc3ccccc3c2=O)C(=O)N(C)C1=O	0%	-18%	15%	-4%	32µM*
Cc1cc(C)n(-c2nc3nonc3nc2Nc2cccc(C)c2C)n1	3%	-19%	44%	-1%	13%[59 µM]
COc1ccc(NC(=O)CN2C(=O)CN=C(c3ccccc3)c3ccccc32)c(OC)c1	x	-28%	u	u	-2%[59 µM]
O=C(O)c1ccc[nH]c1=S	-1%	0.89µM*	38%	40µM*	3.5µM*
COc1ccc(N/N=C/c2c(O)n(-c3cccc(C)c3)c(=O)[nH]c2=O)cc1	-8%	-30%	4%	-14%	2.2µM*
Cc1ccc(OCCn2cccc2/C=C2/C(=O)NC(=O)N(Cc3ccco3)C2=O)cc1	x	-30%	4%	-35%	50µM*
COc1ccccc1CCNCc1ccc(OC)c(OC)c1OC	11%	20µM*	-35%	40µM*	x
CCOc1cc(-c2ccc(N)c(OCC)c2)ccc1N	u	u	8.9µM*	14µM*	u
O=c1[nH]c(=S)n(C2CC2)c(O)c1C=NCc1ccc(F)cc1	x	-7%	24%	14%	-26%
Cc1ccc(N2C(=O)NC(=O)/C(=C/c3ccc(-c4ccc(C(=O)O)c(Cl)c4)o3)C2=O)cc1	x	-20%	24%	u	10µM*
COC(=O)c1ccccc1N=Cc1c(O)[nH]c(=O)[nH]c1=O	x	10%	64%	23%	u
C/C(=N\Nc1ccccc1)c1c(O)n(-c2ccccc2)c(=O)[nH]c1=O	-8%	4%	35%	-17%	50µM*
COc1cc2c(cc1OC)C(C)N(C(=O)c1nccnc1C(=O)O)CC2 (stereo unspecified)	-5%	50µM*	-10%	u	u
CN1/C(=C\C=Nc2ccccc2)C(C)(C)c2ccccc21	-5%	-14%	17%	u	79µM*
